# According to PubChem BioAssay AID540345 (The Scripps Research Institute Molecular Screening Center, 2011):
# Values without a mark were called inactive. The rule behind the calls is not given here.
# System: Imidazoline I2
# Experiment: off-target binding and CYP inhibition panel, profiling panel, selectivity assay for GPR7 antagonist project, biochemical, Ricerca HitProfilingScreen, CYP450, set 2 (AID 540345)
# Settings: Ricerca radioligand binding/CYP panel, central, at 10 µM, hits give high values
compound,measurement,value
COc1ccc(Oc2c(Cl)cnn(C3c4ccccc4-c4ccccc43)c2=O)cc1,inhibition,12%
